SMILES strings stand for the structures. Values without a mark were called inactive.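 How the source made its calls: active means activity change under -35% in any replicate well, with more than 20 beads read in that well; inactive means the rest.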

The target in the experiment is Caspase recruitment domain-containing protein 9 (Homo sapiens) + E3 ubiquitin-protein ligase TRIM62 (Homo sapiens) (UniProt Q9H257+Q9BVG3). Put plainly: disruptors of CARD9-TRIM62 binding, primary screen, cell lysate, HEK293FT lysates, Luminex bead ELISA (AID 1259341).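 Further: PE anti-Flag signal of Flag-CARD9 captured by myc-TRIM62 beads.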 To be noted: PE fluorescence, stronger effect = lower value, concentration not given here.
Caspase recruitment domain-containing protein 9 (Homo sapiens) + E3 ubiquitin-protein ligase TRIM62 (Homo sapiens), sequence (Q9BVG3 whole entry, looked up, the tested form may be a part): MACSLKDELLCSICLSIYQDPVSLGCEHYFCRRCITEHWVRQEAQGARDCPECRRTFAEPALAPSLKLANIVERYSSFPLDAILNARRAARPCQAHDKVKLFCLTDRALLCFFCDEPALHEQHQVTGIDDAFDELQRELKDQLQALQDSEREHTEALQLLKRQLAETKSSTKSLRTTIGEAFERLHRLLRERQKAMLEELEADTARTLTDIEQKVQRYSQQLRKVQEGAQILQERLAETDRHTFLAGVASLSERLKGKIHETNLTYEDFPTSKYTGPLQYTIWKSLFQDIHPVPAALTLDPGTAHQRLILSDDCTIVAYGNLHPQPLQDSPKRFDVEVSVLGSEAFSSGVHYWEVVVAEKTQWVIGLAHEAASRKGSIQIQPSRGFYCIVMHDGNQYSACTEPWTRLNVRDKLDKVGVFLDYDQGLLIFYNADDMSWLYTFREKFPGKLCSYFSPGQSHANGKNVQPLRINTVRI
Caspase recruitment domain-containing protein 9 (Homo sapiens) + E3 ubiquitin-protein ligase TRIM62 (Homo sapiens), sequence (Q9H257 whole entry, looked up, the tested form may be a part): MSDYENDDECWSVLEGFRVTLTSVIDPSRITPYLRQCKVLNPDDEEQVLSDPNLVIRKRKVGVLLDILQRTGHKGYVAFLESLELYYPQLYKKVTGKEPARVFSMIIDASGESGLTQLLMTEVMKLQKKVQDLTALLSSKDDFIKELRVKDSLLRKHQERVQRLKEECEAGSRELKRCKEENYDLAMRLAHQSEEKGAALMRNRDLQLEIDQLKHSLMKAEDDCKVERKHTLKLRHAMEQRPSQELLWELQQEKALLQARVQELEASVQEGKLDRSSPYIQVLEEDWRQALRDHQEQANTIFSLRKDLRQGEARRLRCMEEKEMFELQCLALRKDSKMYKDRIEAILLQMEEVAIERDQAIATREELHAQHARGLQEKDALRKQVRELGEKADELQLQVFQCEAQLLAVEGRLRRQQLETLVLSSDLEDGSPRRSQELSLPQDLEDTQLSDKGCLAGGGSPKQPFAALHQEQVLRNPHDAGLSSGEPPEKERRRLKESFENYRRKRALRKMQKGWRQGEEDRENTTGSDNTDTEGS
On to `O=C(Nc1ccon1)c1cc2cccnc2n(Cc2ccccc2)c1=O`, for which the activity change, negative = inhibition was 4.61%.

`O=C(NC1(C(F)(F)F)Oc2ccc(Cl)cc2O1)N1CCC2(CC1)OCCO2` (configuration not stated): the activity change, negative = inhibition was -0.512%.

As to `Nc1c(C(=O)NCc2ccco2)c2nc3ccccc3nc2n1CCN1CCOCC1`, the activity change, negative = inhibition is -14.4%.

Turning to `O=C(NCCc1ccccc1)c1cc2cccnc2n(Cc2ccccc2)c1=O`, the activity change, negative = inhibition is -0.118%.

As for `Cc1ccc(S(=O)(=O)Cc2ccc(C(=O)N3CCC4(CC3)OCCO4)o2)cc1`, the activity change, negative = inhibition was 1.47%.

In the case of `Nc1c2c(nc3ccccc13)CCN(Cc1ccccc1)C2`, the activity change, negative = inhibition was -1.61%.

For `CCCCCn1c(NC(=O)c2ccco2)c(C(=O)OCC)c2nc3ccccc3nc21`, the activity change, negative = inhibition was -11.3%.

The values above are taken from PubChem BioAssay AID1259341 (Broad Institute, 2017).
